About 83,000 compounds went through this panel and 20% of them were active in at least one assay; those are over-represented in the sample as a whole.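 Single-dose data. Exposure time 48 hours. Values below 10 considered active.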 Unmarked numbers belong to inactive results. Calls of active or inactive are those of the source.

The results in this text go back to PubChem BioAssay (NCI).

The first assay relates to SR leukemia. Nature of the assay: NCI-60 one-dose screen, 48 h (100 = growth as untreated, 0 = no growth, -100 = all killed). Particulars: 10 µM unless noted.
Consider `COc1cc(Cn2c(SCCC(=O)Nc3ccc(F)cc3)nc3ccccc3c2=O)cc(OC)c1OC`, for which the growth is 56.7%.

Turning to `O=C(O)c1cn(C2CC2)c2cc(N3CCN(S(=O)(=O)c4ccc(Cl)c(Cl)c4)CC3)c(F)cc2c1=O`, the growth was -25.1% (active).

Consider `COc1cc(NCCCN=C(N)NC(N)=NC(C)C)c2ncccc2c1`, for which the growth was 75.2%.

For the compound `O=C(O)c1cccc([N+](=O)[O-])c1/C=C/c1ccccc1`, the growth was 85.2%.

For `NC(CC(N)C(=O)O)C(=O)O` (stereo unspecified), the growth was 89.9%.

Turning to `O=C(O)c1ccc(-n2c(=O)c3ccccc3c3ccccc3c2=O)cc1`, the growth was 87.6%.

Take `COc1cc(Cn2c(SCC(=O)Nc3ccc(Cl)cc3)nc3ccccc3c2=O)cc(OC)c1OC`: the growth was 46.9%.

As to `CN(C)c1ncc(-c2ccc(C(F)(F)F)cc2)c(NC2CCCCCC2)n1`, the growth is 77.5%.

As to `Nc1c(C(=O)Nc2ccccc2)sc2nc3c(cc12)CCCCC3`, the growth is 17%.

Take `CCn1cc(C(=O)O)c(=O)c2cc(F)c(N3CCN(S(=O)(=O)c4c(C)cc(C)cc4C)CC3)cc21`: the growth is 64.7%.

As for `CCn1cc(C(=O)O)c(=O)c2cc(F)c(N3CCN(S(=O)(=O)c4ccc(Cl)cc4Cl)CC3)cc21`, the growth is -19.7% (active).

For `COC12CC(=O)C(C(C)=O)=C(O)C1(C)c1c(O)c(C)c(O)c(C(C)=O)c1O2` (stereo unspecified), the growth was 69.9%.

For the compound `CCCC(C(=O)OCC)C(C)OC(=O)OCC` (stereo unspecified), the growth is 87.6%.

For `NC(=O)NC(=O)/C=C/C(=O)OCCCl`, the growth is 96.8%.

Consider `Cc1ccc(C2=NN(c3ccc(S(=O)(=O)NC(=O)NCc4ccccc4)cc3)C(c3ccc(N(C)C)cc3)C2)c(C)c1` (stereo unspecified), for which the growth was 21.5%.

With `COc1ccc(-c2cn[nH]c2-c2cc(OC)c3c(c2)OCO3)cc1`, the growth was 5.61% (active).

In the case of `CCCCCCCCCCCCNC(=S)N/N=C/c1ccc(Cl)c(Cl)c1`, the growth was 93.8%.

As for `Oc1ccc(Cl)cc1-c1cc(-c2ccc(Cl)cc2)n[nH]1`, the growth was 41.6%.

For the compound `COc1cc(NC(=O)CSc2nc3ccc(C)cc3c(=O)n2-c2ccccc2)cc(OC)c1OC`, the growth was 42.3%.

For `Clc1nc(-c2cccnc2)nc2sc3c(c12)CCCCCC3`, the growth is 87.6%.

`CCCCCCCCCCCCCCCCC(Br)C(=O)O` (stereo unspecified): the growth is 105%.

`CCN(Cc1ccccc1)c1ccc(SC#N)cc1`: the growth was -9.48% (active).

As for `CCCCCC(=O)OCc1ccccc1`, the growth is 85.4%.

Consider `COc1ccc(S(=O)(=O)N2CCN(c3cc4c(cc3F)c(=O)c(C(=O)O)cn4C3CC3)CC2)c(OC)c1`, for which the growth was 81.6%.

Take `COc1cc2nc(N3CCC[C@@H](NC4=CC(=O)c5ccccc5C4=O)C3)nc(N)c2cc1OC`: the growth is -11.3% (active).

Turning to `COc1ccccc1CNCCCN1C(=O)c2ccc3c4c(ccc(c24)C1=O)C(=O)N(CCCNCCCCNCCCCN)C3=O`, the growth is 2.93% (active).

With `Cc1cc(C)c(S(=O)(=O)N2CCN(c3cc4c(cc3F)c(=O)c(C(=O)O)cn4C3CC3)CC2)c(C)c1`, the growth was 39.1%.

Turning to `COc1ccc(NC(=O)CSc2nc3ccccc3c(=O)n2-c2ccccc2C(F)(F)F)c(OC)c1OC`, the growth was 103%.

Take `CNC(C)=O`: the growth was 88.2%.

Regarding `CCN(CC)P(=O)(N(CC)CC)N(CCCSC/C=C(\C)CC/C=C(\C)CCC=C(C)C)CCCN1CCN(C)CC1`, the growth was 22.9%.

Take `COc1ccc(NC(=O)CSc2nc3ccc(Cl)cc3c(=O)n2-c2ccccc2C(F)(F)F)c(OC)c1OC`: the growth is 89.6%.

Turning to `O=S(=O)(O)CCl`, the growth was 84.9%.

Regarding `COc1ccc(OC)c(C(=O)c2oc3ccc(Br)cc3c2N)c1`, the growth is 10.2%.

For `COc1cc(NCCN=C(N)NC(N)=NC(C)C)c2ncccc2c1`, the growth was 74.8%.

With `CC(=O)Nc1nc(C(=O)N2N=C(C)/C(=C/c3cccs3)C2=O)cs1`, the growth was 91.9%.

For the compound `CC(C)[C@H](CO)Nc1nc(Nc2ccc(C(=O)NCCNS(=O)(=O)c3cccc4c(N(C)C)cccc34)c(Cl)c2)c2ncn(C(C)C)c2n1`, the growth is -10.7% (active).

In the case of `CCn1cc(C(=O)O)c(=O)c2cc(F)c(N3CCN(S(=O)(=O)c4cccc5ccccc45)CC3)cc21`, the growth was 2.85% (active).

Turning to `O=C1Nc2ccc(Br)cc2C1=N/C=c1\[nH]c(=O)/c(=C/c2ccc(Cl)cc2)s1`, the growth was 81.6%.

A further assay deals with RPMI-8226 leukemia. Described as above. Particulars: 10 µM unless noted.
For `COc1cc(Cn2c(SCCC(=O)Nc3ccc(F)cc3)nc3ccccc3c2=O)cc(OC)c1OC`, the growth was 74.9%.

Take `O=C(O)c1cn(C2CC2)c2cc(N3CCN(S(=O)(=O)c4ccc(Cl)c(Cl)c4)CC3)c(F)cc2c1=O`: the growth was 4.86% (active).

As for `COc1cc(NCCCN=C(N)NC(N)=NC(C)C)c2ncccc2c1`, the growth is 52.5%.

With `O=C(O)c1cccc([N+](=O)[O-])c1/C=C/c1ccccc1`, the growth was 105%.

Consider `NC(CC(N)C(=O)O)C(=O)O` (stereo unspecified), for which the growth was 98.6%.

With `O=C(O)c1ccc(-n2c(=O)c3ccccc3c3ccccc3c2=O)cc1`, the growth is 103%.

For `COc1cc(Cn2c(SCC(=O)Nc3ccc(Cl)cc3)nc3ccccc3c2=O)cc(OC)c1OC`, the growth was 28.6%.

On to `CN(C)c1ncc(-c2ccc(C(F)(F)F)cc2)c(NC2CCCCCC2)n1`, for which the growth is 1.63% (active).

As to `Nc1c(C(=O)Nc2ccccc2)sc2nc3c(cc12)CCCCC3`, the growth was -29.6% (active).

For the compound `CCn1cc(C(=O)O)c(=O)c2cc(F)c(N3CCN(S(=O)(=O)c4c(C)cc(C)cc4C)CC3)cc21`, the growth was 64.1%.

Take `CCn1cc(C(=O)O)c(=O)c2cc(F)c(N3CCN(S(=O)(=O)c4ccc(Cl)cc4Cl)CC3)cc21`: the growth was 9.07% (active).

For the compound `COC12CC(=O)C(C(C)=O)=C(O)C1(C)c1c(O)c(C)c(O)c(C(C)=O)c1O2` (stereo unspecified), the growth is 44.5%.

With `CCCC(C(=O)OCC)C(C)OC(=O)OCC` (stereo unspecified), the growth was 101%.

For the compound `NC(=O)NC(=O)/C=C/C(=O)OCCCl`, the growth is 93.3%.

As for `Cc1ccc(C2=NN(c3ccc(S(=O)(=O)NC(=O)NCc4ccccc4)cc3)C(c3ccc(N(C)C)cc3)C2)c(C)c1` (stereo unspecified), the growth is 16.6%.

Regarding `COc1ccc(-c2cn[nH]c2-c2cc(OC)c3c(c2)OCO3)cc1`, the growth was -1.3% (active).

On to `CCCCCCCCCCCCNC(=S)N/N=C/c1ccc(Cl)c(Cl)c1`, for which the growth was 102%.

`Oc1ccc(Cl)cc1-c1cc(-c2ccc(Cl)cc2)n[nH]1`: the growth is 40.4%.

Take `COc1cc(NC(=O)CSc2nc3ccc(C)cc3c(=O)n2-c2ccccc2)cc(OC)c1OC`: the growth is 76.3%.

For the compound `Clc1nc(-c2cccnc2)nc2sc3c(c12)CCCCCC3`, the growth is 96.9%.

For the compound `CCCCCCCCCCCCCCCCC(Br)C(=O)O` (stereo unspecified), the growth is 84.6%.

For `CCN(Cc1ccccc1)c1ccc(SC#N)cc1`, the growth is 80.3%.

Consider `CCCCCC(=O)OCc1ccccc1`, for which the growth was 102%.

Regarding `COc1ccc(S(=O)(=O)N2CCN(c3cc4c(cc3F)c(=O)c(C(=O)O)cn4C3CC3)CC2)c(OC)c1`, the growth is 86.7%.

Consider `COc1cc2nc(N3CCC[C@@H](NC4=CC(=O)c5ccccc5C4=O)C3)nc(N)c2cc1OC`, for which the growth was -44.1% (active).

`COc1ccccc1CNCCCN1C(=O)c2ccc3c4c(ccc(c24)C1=O)C(=O)N(CCCNCCCCNCCCCN)C3=O`: the growth is 17.3%.

Consider `Cc1cc(C)c(S(=O)(=O)N2CCN(c3cc4c(cc3F)c(=O)c(C(=O)O)cn4C3CC3)CC2)c(C)c1`, for which the growth was 22.4%.

Regarding `COc1ccc(NC(=O)CSc2nc3ccccc3c(=O)n2-c2ccccc2C(F)(F)F)c(OC)c1OC`, the growth was 93.1%.

On to `CNC(C)=O`, for which the growth was 103%.

In the case of `CCN(CC)P(=O)(N(CC)CC)N(CCCSC/C=C(\C)CC/C=C(\C)CCC=C(C)C)CCCN1CCN(C)CC1`, the growth is 94.6%.

For `COc1ccc(NC(=O)CSc2nc3ccc(Cl)cc3c(=O)n2-c2ccccc2C(F)(F)F)c(OC)c1OC`, the growth is 83.3%.

Regarding `O=S(=O)(O)CCl`, the growth was 98.7%.

Consider `COc1ccc(OC)c(C(=O)c2oc3ccc(Br)cc3c2N)c1`, for which the growth was -16.5% (active).

Regarding `COc1cc(NCCN=C(N)NC(N)=NC(C)C)c2ncccc2c1`, the growth is 73.3%.

As to `CC(=O)Nc1nc(C(=O)N2N=C(C)/C(=C/c3cccs3)C2=O)cs1`, the growth was 97.4%.

In the case of `CC(C)[C@H](CO)Nc1nc(Nc2ccc(C(=O)NCCNS(=O)(=O)c3cccc4c(N(C)C)cccc34)c(Cl)c2)c2ncn(C(C)C)c2n1`, the growth is -41.9% (active).

Consider `CCn1cc(C(=O)O)c(=O)c2cc(F)c(N3CCN(S(=O)(=O)c4cccc5ccccc45)CC3)cc21`, for which the growth was 6.47% (active).

Regarding `O=C1Nc2ccc(Br)cc2C1=N/C=c1\[nH]c(=O)/c(=C/c2ccc(Cl)cc2)s1`, the growth was 98.2%.
